Compound activity: PubChem, National Center for Advancing Translational Sciences (NCATS)
Shown are actives, neighbours in structure and some others; about 7.4% of the full set was active somewhere.
NPC1 promoter act = qHTS Assay for NPC1 Promoter Activators; AID 485313, 2010; Potency, µM (top dose mostly 9.22 µM), actives largely listed as activators; Huh7 NPC1 promoter luciferase reporter, 24 h; hit rate 2.4% among 320,000; further: nearly all actives have a fitted effect of over 60% in size
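Compounds in DMSO were transferred onto Huh7 NPC1-luciferase reporter cells pre-incubated 2 h; after 24 h at 37 °C, Amplite reagent was dispensed and luminescence recorded 10 min later.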
Rab9 prom act = qHTS Assay for Rab9 Promoter Activators; Huh7 Rab9 promoter-luciferase reporter, luminescence, 24 h; Potency, µM (highest dose often 9.22 µM), actives largely listed as activators; hit rate 2.8% among 320,000; further: nearly all actives have a fitted effect of over 60% in size
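Cells were plated at 1500 per well in reduced-serum medium with 10% FBS and left 2 h. Compound in DMSO was then added for 24 h at 37 °C. Reporter signal was read by luminescence after 10 min with luciferase detection reagent.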
FLuc modulator = qHTS profiling assay for firefly luciferase inhibitor/activator using purifed enzyme and Km concentrations of substrates (counterscreen for miR-21 project); Luciferin 4-monooxygenase (Photinus pyralis), P08659; purified FLuc, Km substrates, luminescence inhibition; Potency, µM (top dose mostly 57.5 µM), most hits filed as inhibitors; hit rate 6.9% among 360,000; further: nearly all actives have a fitted effect of over 55% in size
Target sequence (P08659 whole entry, looked up): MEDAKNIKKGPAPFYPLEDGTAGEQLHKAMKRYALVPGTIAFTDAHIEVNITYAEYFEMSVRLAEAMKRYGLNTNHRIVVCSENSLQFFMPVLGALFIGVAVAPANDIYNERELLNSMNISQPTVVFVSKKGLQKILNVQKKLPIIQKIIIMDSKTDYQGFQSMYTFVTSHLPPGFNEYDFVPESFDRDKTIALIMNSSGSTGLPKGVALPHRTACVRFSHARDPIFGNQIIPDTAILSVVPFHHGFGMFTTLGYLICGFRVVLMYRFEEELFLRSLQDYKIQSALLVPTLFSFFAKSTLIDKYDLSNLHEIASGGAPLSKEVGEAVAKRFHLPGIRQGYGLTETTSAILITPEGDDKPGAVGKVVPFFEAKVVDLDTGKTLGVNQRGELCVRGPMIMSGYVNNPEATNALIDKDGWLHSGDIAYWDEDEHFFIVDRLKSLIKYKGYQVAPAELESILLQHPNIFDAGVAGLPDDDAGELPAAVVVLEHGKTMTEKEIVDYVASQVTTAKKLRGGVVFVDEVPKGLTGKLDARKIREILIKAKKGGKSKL
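Biochemical qHTS of compounds, final roughly 60 µM downward over six points, against 10 nM purified firefly luciferase using Km concentrations of substrates (10 uM D-luciferin, 10 uM ATP) in Tris acetate pH 7.5 buffer; luminescence output.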
KinaseGlo FLuc = Counterscreen for Luciferase (Kinase-Glo TM) Inhibition | Potency, µM (doses to about 38.3 µM), hits mostly inhibitors | hit rate 0.28% among 200,000 | Kinase-Glo luciferase, ATP luminescence, 8 min; further: nearly all actives have a fitted effect of over 60% in size
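Luminescence was the read-out, taken after 8-minute incubation at ambient temperature. Luciferase turned over luciferin with 10 uM ATP in imidazole pH 7.2 buffer containing KCl, MgCl2, Tween 20 and BSA.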
SMN2 splice up = qHTS Assay for Enhancers of SMN2 Splice Variant Expression | HEK293 SMN2-luciferase splicing reporter, luminescence, 30-36 h | Potency, µM (series often up to 46.1 µM), most hits filed as activators | hit rate 2.8% among 210,000 | AID 1458, 2008; further: nearly all actives have a fitted effect of over 55% in size
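HEK293 cells carry an SMN2 minigene-luciferase reporter in which exon 7 inclusion puts luciferase in frame. Cells were seeded at 2000 cells/well, attached for 10-12 hours, then exposed to compounds for 30-36 hours at 37C before ONE-Glo luminescence.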
ELG1 genotoxic = qHTS screen for small molecules that induce genotoxicity in human embryonic kidney (HEK293T) cells expressing luciferase-tagged ELG1; Potency, µM (top dose mostly 46 µM), usual class: activators; hit rate 1.3% among 330,000; HEK293T ELG1-luciferase reporter, luminescence, 16 h; further: nearly all actives have a fitted effect of over 60% in size
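DMSO vehicle served as control against compound-treated ELG1-luciferase HEK293T cells; exposure lasted 16 hr at 37 °C and 5% CO2, followed by ONE-Glo luminescence detection after 30 min.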
Of the large screens only hits and unclear results are named; the others gave an inactive call. The call rests on the fitted dose curve; in most records, active means well fitted curve in the direction sought with a large enough effect; inconclusive means small, poorly fitted or top-dose-only effect, or another doubt; inactive means no such curve, though single readings can be large; an effect the other way counts as inactive or inconclusive.

COc1ccc2cc(C3OCCO3)c(Cl)nc2c1	NPC1 promoter act 2.51µM, Rab9 prom act 2.51µM, FLuc modulator 12µM, ELG1 genotoxic inconclusive (no result: SMN2 splice up)
O=C(COc1ccc(Br)cc1)Nc1ccc(CN2CCOCC2)cc1	none (no result: KinaseGlo FLuc, SMN2 splice up)
Cc1ccc(/C(N)=N/OC(=O)c2cccs2)cc1	NPC1 promoter act inconclusive, Rab9 prom act 4.5µM, FLuc modulator 1.9µM, ELG1 genotoxic 15µM
O=C(O)c1ccc(/C=N/NC(=O)c2ccc(F)cc2)cc1	FLuc modulator 19µM (no result: KinaseGlo FLuc, SMN2 splice up)
CC1(C)Cc2c(cnn2-c2cccc(F)c2)C(NC(=O)c2ccc(=O)[nH]n2)C1 (stereo not drawn)	none (no result: KinaseGlo FLuc, SMN2 splice up)
Cc1cc(=O)oc(C)c1C(=O)OCC(=O)c1ccccc1	FLuc modulator inconclusive
O=[N+]([O-])c1ccccc1N/N=C/c1ccccc1	NPC1 promoter act 3.98µM, Rab9 prom act inconclusive, FLuc modulator inconclusive, ELG1 genotoxic inconclusive (no result: KinaseGlo FLuc, SMN2 splice up)
CSc1nc2sc3c(c2c(=O)n1C)CCC3	none (no result: KinaseGlo FLuc, SMN2 splice up)
Cc1cc(C)n(/N=C/c2ccc(O)cc2)c(=O)c1C#N	none (no result: SMN2 splice up)
Cc1ccc(NC(=O)CSc2ncc(S(=O)(=O)c3ccccc3)c(=O)[nH]2)cc1C	FLuc modulator inconclusive
O=C(Nc1nnc(SCC(=O)N2CCCCC2)s1)c1cccs1	FLuc modulator 19µM, SMN2 splice up inconclusive
CC(C)Oc1ccc(C(=O)N2CC(=O)Nc3ccc(F)cc3C2c2ccc(F)cc2)cc1 (stereo not drawn)	none (no result: NPC1 promoter act, Rab9 prom act, KinaseGlo FLuc, ELG1 genotoxic)
C/C(=C\C[Si](C)(C)C)CC[C@H](O)C1=CCCCC1=O	none (no result: NPC1 promoter act, Rab9 prom act, FLuc modulator, ELG1 genotoxic)
COc1cccc(NC(=O)Nc2nccc(C)n2)c1	NPC1 promoter act 1.3µM, Rab9 prom act 0.56µM, FLuc modulator 1.2µM, ELG1 genotoxic inconclusive (no result: KinaseGlo FLuc, SMN2 splice up)
COc1cc(/C=N/O)ccc1OCc1ccc(C(=O)O)cc1	NPC1 promoter act inconclusive, Rab9 prom act 0.089µM, FLuc modulator 0.054µM, SMN2 splice up 0.4µM, ELG1 genotoxic inconclusive
CCN(CC)C(=O)CSc1nc2cc3c(cc2c(=O)n1CCCCCC(=O)NCCc1ccc(OC)c(OC)c1)OCO3	none (no result: NPC1 promoter act, Rab9 prom act, KinaseGlo FLuc, SMN2 splice up, ELG1 genotoxic)
O=C(CSC1=NCCN1)Nc1ccccc1	none (no result: NPC1 promoter act, Rab9 prom act, FLuc modulator, ELG1 genotoxic)
Cc1ccc(CN(C(=O)COc2ccc(C(C)C)cc2)C2CCS(=O)(=O)C2)o1 (stereo not drawn)	none (no result: NPC1 promoter act, Rab9 prom act, KinaseGlo FLuc, ELG1 genotoxic)
Cc1ccc(-c2csc(NC(=O)c3ccccc3Cl)c2C(=O)O)cc1	FLuc modulator 27µM (no result: KinaseGlo FLuc, SMN2 splice up)
Cc1ccc(NC(=S)NCCc2ccccc2)nc1	Rab9 prom act inconclusive, FLuc modulator 17µM, SMN2 splice up 25µM, ELG1 genotoxic inconclusive
CC(C)Cn1c(SCC(=O)c2ccc(Cl)s2)nnc1-c1ccco1	FLuc modulator inconclusive
Nc1nc(-c2c[nH]c3ccccc23)cs1	Rab9 prom act inconclusive, FLuc modulator inconclusive, SMN2 splice up inconclusive
Cc1ccc(Cl)c(OCC(=O)Nc2cc(S(=O)(=O)N3CCOCC3)ccc2N2CCCC2)c1	none (no result: KinaseGlo FLuc, SMN2 splice up)
COc1ccc(Cn2c(C(C)C)nc3sc4ccccc4c(=O)c3c2=O)cc1	none (no result: KinaseGlo FLuc, SMN2 splice up)
O=C1CN(C(=O)COC(=O)CCC(=O)c2ccc(Cl)cc2)c2ccccc2N1	none (no result: NPC1 promoter act, Rab9 prom act, FLuc modulator, KinaseGlo FLuc, SMN2 splice up)
COc1ccc(S(=O)(=O)N2CCN=C2SCc2cccc(F)c2)cc1	none (no result: KinaseGlo FLuc, SMN2 splice up)
c1ccc(-c2csc(-c3cccnc3)n2)cc1	Rab9 prom act inconclusive, FLuc modulator 19µM (no result: SMN2 splice up)
Cc1cc2nn(-c3ccc(F)cc3)nc2cc1N	NPC1 promoter act 2.5µM, Rab9 prom act 3.2µM, FLuc modulator 0.76µM, ELG1 genotoxic 1.6µM (no result: KinaseGlo FLuc, SMN2 splice up)
CCOC(=O)c1ccc(-c2ccc(/C=N/NC(=O)c3cncc(Br)c3)o2)cc1	NPC1 promoter act 1.3µM, Rab9 prom act 0.71µM, ELG1 genotoxic inconclusive (no result: KinaseGlo FLuc, SMN2 splice up)
CN(C)c1cc(N/N=C\c2ccccc2)nc(N(C)C)n1	FLuc modulator inconclusive (no result: SMN2 splice up)
Cc1ccnc(NC(=O)CCC(=O)c2cccs2)c1	NPC1 promoter act inconclusive, Rab9 prom act inconclusive, FLuc modulator 0.34µM, ELG1 genotoxic inconclusive (no result: KinaseGlo FLuc, SMN2 splice up)
O=C(NC(=S)Nc1ccc(N2CCOCC2)cc1)c1ccc2c(c1)OCCO2	FLuc modulator inconclusive
Cn1cccc1-c1cc(C(=O)N/N=C/c2ccccc2Cl)[nH]n1	NPC1 promoter act inconclusive, Rab9 prom act inconclusive, FLuc modulator 19µM, ELG1 genotoxic inconclusive (no result: KinaseGlo FLuc, SMN2 splice up)
